# Bioassay records as filed in PubChem.
# Arbovirus anti: antivirals against arbovirus infection, primary screen, cell-based, full library, 10K replicate subset | arbovirus infection cell-based antiviral screen | inhibition, % at 10 µM | 200,000 compounds, 0.37% hits | AID 1251, 2008; in the data active = inhibition above about 30%
# MEKK3 PB1 HTS: modulators of MEKK3-MEK5 PB1 binding, primary screen, biochemical, wildtype MEKK3, multiplex bead flow cytometry, Alexa488-MEK5 | Mitogen-activated protein kinase kinase kinase 3 (Homo sapiens), Q99759 | bead-based flow cytometry, Alexa488-MEK5 binding to MEKK3; actives lie on both sides; 0 = blocked by unlabeled MEK5, 100 = vehicle | AID 1529, 2009 | 290,000 compounds, 1.4% hits | binding response (% of control), % at 10 µM;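 active = binding response more than 3 SD above or below the average of its plate-row segment, actives on both sides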;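 also: Alexa488 bead fluorescence after subtracting the streptavidin-only scavenger bead signal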
# Target sequence (Q99759 whole entry, looked up): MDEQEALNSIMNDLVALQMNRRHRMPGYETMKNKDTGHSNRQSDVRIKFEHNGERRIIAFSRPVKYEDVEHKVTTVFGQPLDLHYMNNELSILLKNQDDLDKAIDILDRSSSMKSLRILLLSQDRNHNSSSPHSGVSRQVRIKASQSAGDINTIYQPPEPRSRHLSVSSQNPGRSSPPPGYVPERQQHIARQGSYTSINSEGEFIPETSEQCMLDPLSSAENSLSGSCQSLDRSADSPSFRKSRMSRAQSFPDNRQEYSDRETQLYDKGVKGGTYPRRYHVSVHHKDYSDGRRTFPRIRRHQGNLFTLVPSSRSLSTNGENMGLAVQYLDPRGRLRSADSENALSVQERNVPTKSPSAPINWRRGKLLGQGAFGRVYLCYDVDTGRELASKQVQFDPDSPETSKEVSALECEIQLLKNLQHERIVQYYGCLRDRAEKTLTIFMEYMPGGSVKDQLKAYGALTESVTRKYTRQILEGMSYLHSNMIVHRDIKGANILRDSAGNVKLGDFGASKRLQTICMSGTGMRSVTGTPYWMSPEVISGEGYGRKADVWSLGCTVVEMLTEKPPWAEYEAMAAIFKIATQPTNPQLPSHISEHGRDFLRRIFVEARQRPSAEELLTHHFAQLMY
# MEKK2 WT-MEK5: modulators of MEK5 binding to wildtype MEKK2, primary screen, biochemical, multiplex bead flow cytometry, Alexa488-MEK5. 290,000 compounds, 1.1% hits. AID 1531, 2009. Alexa488-MEK5 binding to MEKK2 WT; actives lie on both sides. Mitogen-activated protein kinase kinase kinase 2 (Homo sapiens), Q9Y2U5. binding response (% of control), % at 10 µM; in the data active = binding response below about 67% or above about 130%
# MEKK2 mut-MEK5: MEK5 binding signal on mutant MEKK2 PB1, primary screen, biochemical, multiplex bead flow cytometry, Alexa488-MEK5 | Alexa488-MEK5 binding to MEKK2 mutant | percent response, % at 10 µM | 290,000 compounds, 0.35% hits | AID 1530, 2009; in the data active = percent response above about 24%, passing the limit was not always enough
# Pf gametocyte: late stage P. falciparum gametocyte viability inhibitors, primary screen, ATP luminescence, HTS. P. falciparum stage V gametocytes, 24 h. inhibition, % at 10.9 µM. 150,000 compounds, 0.065% hits;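 active = inhibition above the mean plus 3 SD of compounds within the control limits, set per campaign, cut at about 38% in these data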;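 also: 0% = DMSO wells and 100% = medium only without gametocytes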
# MEKK2wt confirm: modulators of MEK5 binding to wildtype MEKK2, confirmation, biochemical, single concentration, multiplex bead flow cytometry; shares compounds with MEKK3 PB1 HTS; Alexa488-MEK5 binding to MEKK2 WT; actives lie on both sides; binding response (% of control), % at 10 µM; 5,900 compounds, 2.4% hits; in the data active = binding response below about 16% or above about 210%; inactive = in between
# MEKK2mut confirm: mutant MEKK2 PB1-MEK5 binding signal retest – biochemical, single concentration, multiplex bead flow cytometry, confirmation. shares compounds with MEKK3 PB1 HTS. Alexa488-MEK5 binding to MEKK2 mutant. percent response, % at 10 µM. 5,900 compounds, 2% hits; in the data active = percent response mostly above about 71%, no sharp cut-off; inactive = mostly below about 38%;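 also: higher means compound restores mutant binding toward wildtype level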
# MEKK3 confirm: MEKK3 wild-type PB1 binding to MEK5, inhibitors, confirmation, biochemical, bead multiplex flow cytometry, single concentration, wildtype; shares compounds with MEKK3 PB1 HTS; Alexa488-MEK5 binding to MEKK3; hits give low values; binding response (% of control), % at 10 µM; 5,900 compounds, 1.8% hits; AID 1894, 2009;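 active = binding response below 72% of control, or above a set upper limit, though filed actives all read lower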;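 also: 100% = DMSO only wells and 0% = binding blocked by excess unlabeled MEK5; lower values mean stronger disruption of MEK5 binding to MEKK3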
# Numbers without * were called inactive; x = no result shown; ! = a repeat was not active; [ ] = remark or other dose. Hits are enriched below; roughly 2.4% of the tested compounds scored in any of these assays.
SMILES,Arbovirus anti,MEKK3 PB1 HTS,MEKK2 WT-MEK5,MEKK2 mut-MEK5,Pf gametocyte,MEKK2wt confirm,MEKK2mut confirm,MEKK3 confirm
CC(=O)Oc1ccccc1-c1nc(/C=C/c2ccccc2)no1,x,99,102,0,x,x,x,x
Cc1cc(=O)n2cccc(O)c2n1,3,99,88,-8,-10,x,x,x
COc1ccccc1C(=O)N1CCCC1(C#N)c1ccccc1 (centres undefined),7,104,103,5,x,x,x,x
Cc1c(C(=O)N2CCN(C)CC2)oc2ccc(S(=O)(=O)N3CCOCC3)cc12,7,2.0*[inhibitor],2.0*[inhibitor],-16,-3,98,-2,96
Cc1cnc(NC(=O)CSc2nc3ccccc3s2)s1,0,101,102,1,x,x,x,x
O=C(OCC(=O)N1CCN(Cc2ccccc2)CC1)c1ccc(Cl)cc1,5,4.0*[inhibitor],6.0*[inhibitor],-42,x,99,-3,98
COc1ccc(Cl)cc1C(=O)CSc1nnnn1C1CCCC1,-3,95,99,-3,x,x,x,x
Cn1c(C(=O)NCCCN2CCc3ccccc3C2)cc2c(=O)n(C)c3ccccc3c21,-22,104,143*,16,x,122,12,101
CCn1c(CC(=O)Nc2ccc(Cl)c(Cl)c2)nnc1SCc1ccc(Cl)cc1,-1,8.0*[inhibitor],14*[inhibitor],2,x,107,3,106
Cc1ccc(S(=O)(=O)NC(Cc2ccccc2)C(=O)O)cc1 (centres undefined),4,1.0*[inhibitor],-3.0*[inhibitor],-27,2,91,-6,96
CC(C)Cc1cc(C(=O)N(C)C2CCCN(Cc3ccccc3F)C2)n(C)n1 (centres undefined),x,92,92,-11,x,x,x,x
C=CCN(C(=O)c1csnn1)C(C(=O)NC1CCCCC1)c1ccc(Cl)cc1 (centres undefined),x,98,96,-3,x,x,x,x
COCCCN1CN(S(=O)(=O)c2ccc(Cl)cc2)c2nc3ccccc3nc21,7,97,99,10,x,x,x,x
CCN(CC)c1ccc(NC2CC(=O)N(CCc3ccc(OC)cc3)C2=O)cc1 (centres undefined),x,112,102,8,-15,x,x,x
O=c1c2cc(N3CCOCC3)ccc2[nH]c(=S)n1CCCN1CCCCCC1,1,101,148*,13,-19,125,10,99
CCCCNc1c2c3c(cccc3n(C)c1=O)C(=O)c1ccccc1-2,-21,74,41*[inhibitor],-21,x,72,-13,95
CC(CCc1ccccc1)NC(=O)CN1CCSc2ccccc21 (centres undefined),2,102,99,2,-32,x,x,x
Cc1nc2c3ccccc3nc(NNC(=O)CCC(=O)NCCC(C)C)n2n1,-2,130*,109,0,-5,99,-5,101
CN(C(=O)COC(=O)c1cc(NS(=O)(=O)c2cc([N+](=O)[O-])ccc2Cl)ccc1O)C1CCCCC1,0,84,91,-3,x,x,x,x
Cc1ccccc1C(=O)OCc1nnc(-c2ccc(Cl)cc2)o1,3,146*,121,6,6,93,-5,98
CCc1cccc(CC)c1N(COC)C(=O)Cn1nnc2ccccc21,4,x,x,x,x,x,x,x
COc1ccccc1-c1coc2c(CN3CCCC(C)C3)c(O)ccc2c1=O (centres undefined),x,103,111,7,x,x,x,x
COc1ccc(C(=O)C2CCCN(C(=O)c3ccc4nccnc4c3)C2)c(C)c1 (centres undefined),x,99,101,2,x,x,x,x
CC1(c2nnc(-c3cccc(Cl)c3)o2)CC(c2ccc(Br)cc2)=NO1 (centres undefined),x,105,99,0,x,x,x,x
Cc1cc(OCCN2CCCCCC2)ccc1[N+](=O)[O-],-6,97,104,14,-2,x,x,x
SMILES,Arbovirus anti,MEKK3 PB1 HTS,MEKK2 WT-MEK5,MEKK2 mut-MEK5,Pf gametocyte,MEKK2wt confirm,MEKK2mut confirm,MEKK3 confirm
O=C(Nc1ccccc1)C1=C(c2ccccc2)S(=O)(=O)CCS1(=O)=O,2,6.0*[inhibitor],8.0*[inhibitor],-19,-37,103,-4,101
CCOC(=O)C(=O)Nc1cc(C)on1,5,95,88,-12,0,x,x,x
C=CCNS(=O)(=O)c1cccc2cc(C(=O)O)c(O)cc12,0,134*,136*,9,9,97,-2,96
CCN(CC)CCN(C(=O)c1ccc(C(=O)c2ccccc2)cc1)c1nc2ccc(OC)cc2s1,x,113,172*,37*,x,163,31,105
Cc1cc(C(=O)Nc2ccc(N3CCCC3)c(Cl)c2)ccc1[N+](=O)[O-],14,135*,130,2,1,110,-2,103
O=C(Nc1ccc(F)cc1)Nc1ccc(Oc2ncnc3cc(Cl)ccc23)nc1,x,69*[inhibitor],75,-33,-5,104,2,102
Cc1nn(-c2ccccc2)c(C)c1/C=N/NC(=O)c1cnccn1,x,103,104,-1,-44,x,x,x
COC(=O)c1c(NC(=O)c2ccc(OC(C)C)cc2)sc2c1CC(C)(C)NC2(C)C,-20,104,173*,46,x,160,28,106
COc1cc(/C=N/Nc2ccc(Cl)cc2)ccc1OC(=O)c1cccs1,-42,46*[inhibitor],89,-2,9,95,-6,95
COc1ccc(-c2cc(=O)c3c(OC)c(OC)c(OC)c(OC)c3o2)cc1OC,-13,68*![inhibitor],102,0,x,86,-4,89
Cn1c(=O)c2c(nc(Br)n2C/C=N/NC(N)=S)n(C)c1=O,x,103,103,-2,0,x,x,x
CC(=O)Oc1ccc(/C=C2/SC(=S)N(Cc3ccccc3)C2=O)cc1,x,100,97,0,x,x,x,x
CCOC(=O)c1sc(NC(=O)c2cc3n(n2)C(C(F)(F)F)CC(c2cccs2)N3)c(C(=O)OCC)c1C (centres undefined),-16,98,95,0,x,x,x,x
CC(C)(C)NC(=O)NC(=O)COC(=O)COc1ccc(Cl)cc1Cl,24,75*[inhibitor],93,-3,x,103,5,107
CCOC(=O)C1=C(CC)Nc2ccccc2N=C1NC(=O)Nc1ccc(Cl)c(Cl)c1,-24,97,145*,20,x,148,-7,98
CNS(=O)(=O)c1cccc(C(=O)OCC(=O)/C=C2/N(C)c3ccccc3C2(C)C)c1,5,131*,108,1,-9,106,-2,100
